PubChem BioAssay (NCI)
Compounds without any hit were thinned out: in the full panel of roughly 79,000, 15% have a hit. Active and inactive are the calls of the source. Cut-off read from the data, not from the text of the source: active = growth inhibition above about 70%; inactive = the rest.

How the values were obtained:
[1] = NCI Yeast Anticancer Drug Screen. Data for the rad52 strain (AID 147);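 note: 0% = growth of vehicle-treated control cultures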; details: S. cerevisiae rad52 mutant growth inhibition, hits give high values
Outline: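 DNA repair-defective yeast; compound exposure; growth scored against vehicle controls.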

[2] = NCI Yeast Anticancer Drug Screen. Data for the wt1 strain (AID 149);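 note: 0% = growth of vehicle-treated wt1 cultures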; details: S. cerevisiae wt1 strain (SPY 50644) growth inhibition, hits give high values
Outline: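 wt1 yeast, compound-treated; % growth inhibition vs vehicle control.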

[3] = NCI Yeast Anticancer Drug Screen. Data for the rad50EPP+ strain (AID 151);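 note: 0% = growth of vehicle-treated control cultures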; details: S. cerevisiae rad50 mutant strain, hits give high values
Outline: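 rad50EPP+ yeast treated with test compounds. Readout: growth vs vehicle control.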

[4] = NCI Yeast Anticancer Drug Screen. Data for the rad50 strain (AID 155);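 note: 0% = growth of vehicle-only cultures of the same strain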; details: S. cerevisiae rad50 strain growth inhibition, hits give high values
Outline: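 Genetically altered yeast (DNA repair pathway); compound treatment; growth inhibition vs vehicle ctrl.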

[5] = NCI Yeast Anticancer Drug Screen. Data for the mec2-1 strain (AID 157); details: S. cerevisiae mec2-1 strain, hits give high values
Outline: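 Growth inhibition is read against vehicle-treated controls after compound exposure of the mec2-1 yeast strain, which is defective in DNA damage repair or cell cycle control.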

[6] = NCI Yeast Anticancer Drug Screen. Data for the rad14 strain (AID 159);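 note: 0% = growth of vehicle-treated control cultures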; details: S. cerevisiae rad14 strain growth inhibition, hits give high values
Outline: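 Test compounds were applied to a repair-deficient yeast strain. Its growth was then compared with that of cultures given vehicle alone, and inhibition was expressed relative to those controls.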

[7] = NCI Yeast Anticancer Drug Screen. Data for the sgs1 mgt1 strain (AID 161);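 note: 0% = growth of cultures given vehicle only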; details: S. cerevisiae sgs1 mgt1 strain, hits give high values
Outline: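 Percent growth inhibition was derived by comparing compound-exposed mutant yeast with vehicle-exposed cultures. The strain carries alterations in DNA damage repair.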

[8] = NCI Yeast Anticancer Drug Screen. Data for the CLN2oe strain (AID 163);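 note: 0% = growth of vehicle-only control cultures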; details: S. cerevisiae CLN2oe strain, hits give high values
Outline: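 Compound-treated yeast; growth vs vehicle ctrl = % inhibition. Genetically altered strain (cell-cycle control).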

[9] = NCI Yeast Anticancer Drug Screen. Data for the bub3 strain (AID 167); details: S. cerevisiae bub3 mutant strain, hits give high values
Outline: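 Yeast carrying a defined mutation is treated with each compound, and growth is compared with that of vehicle-exposed cells to give inhibition.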

[10] = NCI Yeast Anticancer Drug Screen. Data for the mlh1 strain (AID 171);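 note: 0% = growth of vehicle-treated control cultures of the same strain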; details: S. cerevisiae mlh1 strain growth inhibition, hits give high values
Outline: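 Compounds are applied to a genetically altered yeast strain, and its growth is compared with that of vehicle-treated cultures to give percent inhibition.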

[11] = NCI Yeast Anticancer Drug Screen. Data for the sgs1 strain (AID 173);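 note: 0% = growth of vehicle-only control cultures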; details: S. cerevisiae sgs1 mutant, hits give high values
Outline: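 Compounds applied to genetically altered yeast; growth compared with vehicle-treated cultures to give % inhibition.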

[12] = NCI Yeast Anticancer Drug Screen. Data for the mlh1 rad18 strain (AID 175); details: S. cerevisiae mlh1 rad18 strain growth inhibition, hits give high values
Outline: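 Cells of a genetically altered yeast strain, deficient in DNA damage repair, were treated with compound. Their growth was then compared with that of vehicle-treated cultures to give inhibition.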

[13] = NCI Yeast Anticancer Drug Screen. Data for the rad18 strain (AID 177); details: S. cerevisiae rad18 mutant growth inhibition, hits give high values
Outline: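 Compounds are applied to a repair-deficient yeast strain, and growth is compared with that of vehicle-treated cultures to give percent inhibition.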

[14] = NCI Yeast Anticancer Drug Screen. Data for the cln2 rad14 strain (AID 165);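 note: 0% = growth equal to vehicle treated cultures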; details: S. cerevisiae cln2 rad14 strain, hits give high values
Outline: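 Growth inhibition, relative to vehicle-treated controls, is the read-out. The test organism is a yeast strain with defined genetic alterations, cln2 rad14.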

[15] = NCI Yeast Anticancer Drug Screen. Data for the wt2 strain (AID 169);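 note: 0% = growth of vehicle-treated yeast cultures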; details: S. cerevisiae wt2 strain growth inhibition, hits give high values
Outline: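 Compound exposure of yeast; growth compared with vehicle controls; inhibition reported.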

[16] = at 5.0 µM (retest, dose inferred, filed as 0.5)
[17] = at 50.0 µM (retest, dose inferred, filed as 5.0)

Measured: growth inhibition

CCC(NC(C)c1ccccc1)C(=O)c1ccc(OCc2ccccc2)c(OCc2ccccc2)c1 (stereo not drawn)
active: [5]; [17] 97% | [12]; [17] 96%
inactive: [1]; at 1.2 µM 0% | [1]; at 3.7 µM 7% | [1]; at 11.0 µM 0% | [1]; at 33.0 µM 6% | [1]; at 100.0 µM -18% | [2]; at 1.2 µM 22% | [2]; at 3.7 µM 18% | [2]; at 11.0 µM 6% | [2]; at 33.0 µM 2% | [2]; at 100.0 µM -15% | [3]; at 1.2 µM 8% | [3]; at 3.7 µM 7% | [3]; at 11.0 µM 10% | [3]; at 33.0 µM 24% | [3]; at 100.0 µM 43% | [4]; at 1.2 µM -8% | [4]; at 3.7 µM 9% | [4]; [16] 11% | [4]; at 11.0 µM 22% | [4]; at 33.0 µM 14% | [4]; [17] 38% | [4]; at 50.0 µM -12.7% | [4]; at 100.0 µM 1% | [5]; at 1.2 µM 39% | [5]; at 3.7 µM 23% | [5]; [16] 9% | [5]; at 11.0 µM 35% | [5]; at 33.0 µM 31% | [5]; at 50.0 µM 15.3% | [5]; at 100.0 µM 30% | [6]; at 1.2 µM -1% | [6]; at 3.7 µM 3% | [6]; at 11.0 µM 3% | [6]; at 33.0 µM 3% | [6]; at 100.0 µM -12% | [7]; [16] -21% | [7]; [17] 15% | [7]; at 50.0 µM 28.2% | [8]; at 1.2 µM -4% | [8]; at 3.7 µM -3% | [8]; at 11.0 µM -14% | [8]; at 33.0 µM -16% | [8]; at 100.0 µM -29% | [9]; at 1.2 µM -47% | [9]; at 3.7 µM -38% | [9]; [16] -7% | [9]; at 11.0 µM -48% | [9]; at 33.0 µM -67% | [9]; [17] 1% | [9]; at 50.0 µM 22.8% | [9]; at 100.0 µM -81% | [10]; at 1.2 µM 5% | [10]; at 3.7 µM -6% | [10]; at 11.0 µM 3% | [10]; at 33.0 µM 0% | [10]; at 100.0 µM -3% | [11]; at 1.2 µM 8% | [11]; at 3.7 µM 18% | [11]; at 11.0 µM 11% | [11]; at 33.0 µM 42% | [11]; at 100.0 µM 19% | [12]; [16] 14% | [12]; at 50.0 µM -4.9% | [13]; at 1.2 µM -13% | [13]; at 3.7 µM -4% | [13]; at 11.0 µM -26% | [13]; at 33.0 µM -27% | [13]; at 100.0 µM -30%

Cc1ccccc1NC(=O)Cc1csc(N/N=C2\NC(=O)/C(=C/c3cccc([N+](=O)[O-])c3)S2)n1
inactive: [1]; at 1.2 µM 2% | [1]; at 3.7 µM 5% | [1]; at 11.0 µM 13% | [1]; at 33.0 µM 24% | [1]; at 100.0 µM 49% | [2]; at 1.2 µM 3% | [2]; at 3.7 µM 6% | [2]; at 11.0 µM 4% | [2]; at 33.0 µM 11% | [2]; at 100.0 µM 26% | [3]; at 1.2 µM 4% | [3]; at 3.7 µM 9% | [3]; at 11.0 µM 15% | [3]; at 33.0 µM 39% | [3]; at 100.0 µM 51% | [4]; at 1.2 µM -4% | [4]; at 3.7 µM -11% | [4]; [16] 8% | [4]; at 11.0 µM -6% | [4]; at 33.0 µM 24% | [4]; [17] 10% | [4]; at 50.0 µM 64.1% | [4]; at 100.0 µM 50% | [5]; at 1.2 µM 4% | [5]; at 3.7 µM 2% | [5]; [16] 8% | [5]; at 11.0 µM 5% | [5]; at 33.0 µM 12% | [5]; [17] 13% | [5]; at 50.0 µM 32.1% | [5]; at 100.0 µM 23% | [6]; at 1.2 µM 4% | [6]; at 3.7 µM 2% | [6]; at 11.0 µM 8% | [6]; at 33.0 µM 16% | [6]; at 100.0 µM 22% | [7]; [16] -1% | [7]; [17] 22% | [8]; at 1.2 µM 0% | [8]; at 3.7 µM 0% | [8]; at 11.0 µM -4% | [8]; at 33.0 µM 1% | [8]; at 100.0 µM 17% | [14]; [16] -16% | [14]; [17] 28% | [14]; at 50.0 µM 21.6% | [9]; at 1.2 µM -1% | [9]; at 3.7 µM -1% | [9]; [16] -25% | [9]; at 11.0 µM 0% | [9]; at 33.0 µM 15% | [9]; [17] 69% | [9]; at 50.0 µM 66.2% | [9]; at 100.0 µM 32% | [10]; at 1.2 µM 1% | [10]; at 3.7 µM 4% | [10]; at 11.0 µM 6% | [10]; at 33.0 µM 20% | [10]; at 100.0 µM 51% | [11]; at 1.2 µM 5% | [11]; at 3.7 µM 6% | [11]; at 11.0 µM 8% | [11]; at 33.0 µM 40% | [12]; [16] 13% | [12]; [17] 42% | [12]; at 50.0 µM 60.5% | [13]; at 1.2 µM -2% | [13]; at 3.7 µM -3% | [13]; at 11.0 µM 6% | [13]; at 33.0 µM 32% | [13]; at 100.0 µM 59%
active: [7]; at 50.0 µM 79% | [11]; at 100.0 µM 70%

CN(C)Cc1cccc(CN(C)C)[c]1[Sn]([Br])([c]1ccccc1)[c]1ccccc1
active: [1]; at 33.0 µM 74% | [1]; at 100.0 µM 97% | [2]; at 100.0 µM 96% | [4]; at 33.0 µM 82% | [4]; [17] 94% | [4]; at 50.0 µM 81.8% | [4]; at 100.0 µM 97% | [5]; [17] 98% | [5]; at 50.0 µM 86.2% | [5]; at 100.0 µM 94% | [6]; at 33.0 µM 78% | [6]; at 100.0 µM 97% | [7]; [17] 95% | [7]; at 50.0 µM 88.8% | [8]; at 100.0 µM 91% | [14]; at 50.0 µM 86.9% | [9]; [17] 95% | [9]; at 50.0 µM 88.8% | [9]; at 100.0 µM 95% | [15]; at 33.0 µM 87% | [15]; at 100.0 µM 97% | [11]; at 33.0 µM 81% | [11]; at 100.0 µM 97%
inactive: [1]; at 1.2 µM 28% | [1]; at 3.7 µM 45% | [1]; at 11.0 µM 57% | [2]; at 1.2 µM 20% | [2]; at 3.7 µM 36% | [2]; at 11.0 µM 49% | [2]; at 33.0 µM 58% | [3]; at 1.2 µM 19% | [3]; at 3.7 µM 32% | [3]; at 11.0 µM 30% | [3]; at 33.0 µM 36% | [3]; at 100.0 µM 39% | [4]; at 1.2 µM 30% | [4]; at 3.7 µM 62% | [4]; [16] 44% | [4]; at 11.0 µM 69% | [5]; at 1.2 µM 2% | [5]; at 3.7 µM 22% | [5]; [16] 47% | [5]; at 11.0 µM 42% | [5]; at 33.0 µM 56% | [6]; at 1.2 µM -3% | [6]; at 3.7 µM 17% | [6]; at 11.0 µM 27% | [7]; [16] 18% | [8]; at 1.2 µM -8% | [8]; at 3.7 µM 1% | [8]; at 11.0 µM 15% | [8]; at 33.0 µM 30% | [14]; [16] 13% | [14]; [17] 66% | [9]; at 1.2 µM -7% | [9]; at 3.7 µM 6% | [9]; [16] 32% | [9]; at 11.0 µM 18% | [9]; at 33.0 µM 50% | [15]; at 1.2 µM 10% | [15]; at 3.7 µM 13% | [15]; at 11.0 µM 41% | [11]; at 1.2 µM 8% | [11]; at 3.7 µM 44% | [11]; at 11.0 µM 66%
